# Assay results reported in paper PMC5540273 (PLoS ONE, 2017).
# Columns and labels:
# Settings in all cases: concentration: 1 μM, replicates: in singlicate; n = 1
# [1] = system: PAK1
# [2] = system: PAK2
# [3] = system: PAK3
# [4] = system: PAK4
# [5] = system: PAK6
# [6] = system: PAK7
# [7] = system: T1, PCTK1
# T1 construct: gene CDK16
# [8] = system: T2, PCTK2
# T2 construct: gene CDK17
# [9] = system: T3, PCTK3
# T3 construct: gene CDK18
# [10] = system: PDGFRA
# [11] = system: PDGFRB
# [12] = system: PDPK1
# [13] = system: PFTAIRE2
# [14] = system: T4, PFTK1
# T4 construct: gene CDK14
# [15] = system: PHKG1
# [16] = system: PHKG2
# [17] = system: PIK3C2B
# [18] = system: PIK3C2G
# [19] = system: PIK3CA
# [20] = system: PIK3CB
# 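Also: KINOMEscan kinase panel screen.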
SMILES,%Inh [1],%Inh [2],%Inh [3],%Inh [4],%Inh [5],%Inh [6],%Inh [7],%Inh [8],%Inh [9],%Inh [10],%Inh [11],%Inh [12],%Inh [13],%Inh [14],%Inh [15],%Inh [16],%Inh [17],%Inh [18],%Inh [19],%Inh [20]
C[C@@H]1CCN(C(=O)CO)C[C@@H]1N(C)c1ncnc2[nH]ccc12,0%,0%,0%,0%,0%,2%,0%,0%,4%,0%,14%,0%,0%,0%,4%,0%,0%,3%,0%,0%
CCc1nc(-c2cccc(C)c2)c(-c2ccnc(NC(=O)c3ccccc3)c2)s1,0%,0%,2%,0%,3%,0%,24%,7%,1%,0%,0%,0%,17%,10%,0%,0%,14%,49%,0%,29%
Cl.Cl.c1ccc(-c2cc3ccncc3cc2OC2CCNCC2)cc1 [GSK1122999],15%,31%,47%,0%,0%,2%,2%,12%,13%,0%,42%,0%,34%,12%,2%,0%,7%,0%,4%,26%
Cn1ccc2ncnc(Oc3ccc(NC(=O)Nc4cccnc4)c(Cl)c3)c21,17%,24%,38%,1%,16%,0%,19%,12%,0%,91.8%,99.7%,0%,10%,0%,15%,0%,6%,19%,4%,3%
CCn1c(-c2ccncc2)nc2cnccc21 [SB-735216],0%,47%,0%,0%,0%,0%,0%,0%,0%,13%,1%,0%,0%,3%,3%,0%,19%,0%,0%,0%
Cl.c1ccc(Cn2ncc3cc(Nc4ncnc5ccccc45)ccc32)cc1 [GW273749],5%,0%,0%,0%,15%,6%,0%,0%,23%,0%,0%,0%,20%,14%,0%,0%,16%,0%,0%,7%
O=C(c1ccc(-c2cc(-c3c[nH]nc3-c3ccccn3)ccn2)cc1)N1CCCC1 [GW792479],8%,0%,0%,16%,9%,0%,0%,0%,3%,0%,4%,0%,6%,0%,0%,19%,0%,5%,0%,0%
CSc1ccc(NC2=C(c3ccccc3Cl)C(=O)NC2=O)cc1 [SB-342411],0%,0%,14%,29%,8%,15%,29%,31%,67%,0%,31%,80%,20%,25%,0%,25%,0%,17%,0%,3%
COc1ccc(-c2oc3ncnc(N)c3c2-c2ccc(OC)cc2)cc1 [SB-589132],0%,16%,14%,0%,0%,0%,0%,0%,14%,17%,41%,0%,17%,0%,0%,0%,0%,10%,0%,0%
Cn1ccc2ncnc(Nc3ccc(Oc4cccc(Cl)c4)c(Cl)c3)c21,18%,0%,9%,19%,0%,0%,24%,26%,0%,26%,4%,22%,24%,0%,0%,10%,0%,28%,10%,60%
Nc1nc(-c2cccnc2)c(-c2ccnc3ccccc23)s1 [GW684083],0%,4%,20%,0%,0%,0%,0%,0%,11%,0%,28%,0%,16%,27%,14%,0%,0%,0%,0%,0%
Cl.Fc1ccccc1COc1ccc(Nc2ncnc3ccc(-c4nnc(C(F)(F)F)o4)cc23)cc1Cl [GW424170],0%,0%,0%,0%,0%,10%,0%,0%,17%,0%,20%,0%,6%,0%,0%,7%,0%,0%,0%,0%
N#Cc1ccc(Oc2ccc(Nc3ncnc4cc[nH]c34)cc2Cl)cc1,35%,45%,24%,19%,27%,15%,0%,13%,20%,25%,31%,1%,11%,17%,5%,18%,0%,28%,5%,11%
Cn1cc(-c2ccc3c(c2)CCN3C(=O)Cc2cccc(C(F)(F)F)c2)c2c(N)ncnc21 [GSK2606414],0%,0%,25%,0%,0%,0%,4%,0%,0%,38%,55%,6%,18%,0%,6%,0%,0%,2%,0%,0%
Cl.O=S(=O)(c1cccc(F)c1)c1ccc(Nc2ncnc3cc(Br)sc23)cc1Cl [GSK306886],1%,0%,0%,1%,1%,9%,4%,10%,11%,0%,46%,0%,24%,21%,0%,0%,28%,0%,0%,0%
Cl.Cn1ccc(-c2cccc(Nc3ccnc4cc(-c5nccs5)ccc34)c2)n1 [GW525701],0%,0%,18%,0%,0%,100%,0%,0%,30%,0%,40%,0%,0%,5%,0%,0%,0%,0%,0%,0%
COc1ccc(Nc2nccc(N3CCC(NC(=O)c4cccc(NC(C)=O)c4)C3)n2)cc1 (stereo not drawn) [GSK1379732],0%,0%,0%,0%,0%,6%,0%,10%,1%,0%,20%,10%,17%,36%,0%,1%,0%,0%,0%,9%
Fc1cccc(COc2ccc(Nc3ncnc4nn5ccccc5c34)cc2Cl)c1 [GW689066],15%,15%,8%,15%,0%,0%,0%,0%,0%,0%,13%,0%,4%,0%,2%,0%,0%,0%,0%,41%
